Test systems include LCK; LIMK1; LIMK2; LRRK2; LTK; LYN; MAK; MAP3K15; MAP3K1; MAP3K2; MAP3K3; MAP3K4; MAP4K2; MAP4K3; MAP4K4; MAP4K5; MAPKAPK2.
Details in all cases: concentration: 1 μM, replicates: in singlicate; n = 1
Another experiment has as its system T1, LKB1.
T1 construct: gene STK11

The test system of a further experiment is T2, LOK.
T2 construct: gene STK10

Another experiment relates to T3, LZK.
T3 construct: gene MAP3K13
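Also: KINOMEscan kinase panel screen.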

Regarding `CC(C)(C)c1ccc2nccc(Nc3cccc(O)c3)c2c1` [GW856795], the “%Inh” value in the experiment with LCK was 85%; with LIMK1, 0%; in the experiment with LIMK2, 1%; in the experiment with LKB1 it was 29%; with LOK it was 0%; in the experiment on LRRK2 it was 36%. Moreover, the “%Inh” value in the experiment on LTK came to 18%; in the experiment with LYN, 22%; in the experiment on LZK, 0%; in the experiment on MAK, 40%; with MAP3K15, 0%; in the experiment with MAP3K1, 0%. Further, the “%Inh” value is 0% with MAP3K2; 0% in the experiment with MAP3K3; 0% with MAP3K4; 100% with MAP4K2; 0% in the experiment on MAP4K3; 23% with MAP4K4. In addition, the “%Inh” value in the experiment on MAP4K5 is on record as 29%; in the experiment with MAPKAPK2, 11%.

`Cn1cc(-c2ccc3c(c2)CCN3C(=O)Cc2cccc(Cl)c2)c2c(N)ncnc21` [GSK2606590]: the “%Inh” value with LCK is recorded as 44%; in the experiment with LIMK1 it was 3%; with LIMK2, 52%; in the experiment on LKB1, 0%; in the experiment with LOK, 98.1%; in the experiment on LRRK2, 29%. Moreover, the “%Inh” value in the experiment with LTK worked out at 47%; in the experiment on LYN it was 15%; with LZK, 0%; with MAK it was 6%; in the experiment with MAP3K15, 17%; in the experiment with MAP3K1, 11%. The “%Inh” value in the experiment with MAP3K2 stood at 84%; with MAP3K3, 56%; in the experiment on MAP3K4 it was 52%; with MAP4K2 it was 8%; in the experiment on MAP4K3, 71%; in the experiment with MAP4K4 it was 0%. For the same compound, the entries for the “%Inh” value with MAP4K5 and in the experiment on MAPKAPK2 were 79% and 19%, respectively.

Regarding `Nc1n[nH]c2cnc(-c3ccccc3)cc12` [SB-642124], the “%Inh” value with LCK is on record as 0%; in the experiment on LIMK1 it was 19%; in the experiment with LIMK2, 1%; in the experiment with LKB1 it was 0%; in the experiment on LOK, 0%; with LRRK2, 12%. The “%Inh” value in the experiment with LTK is recorded as 0%; with LYN, 3%; in the experiment on LZK, 0%; in the experiment on MAK, 37%; in the experiment on MAP3K15, 21%; with MAP3K1, 14%. The “%Inh” value in the experiment on MAP3K2 stood at 12%; in the experiment with MAP3K3 it was 0%; in the experiment on MAP3K4 it was 23%; in the experiment with MAP4K2 it was 31%; in the experiment with MAP4K3, 3%; with MAP4K4, 17%. Besides, the “%Inh” value amounted to 0% in the experiment with MAP4K5 and 20% in the experiment with MAPKAPK2.

On to `COc1cc(Nc2nccc(N3CCC(NC(=O)c4cc5ccccc5s4)C3)n2)cc(OC)c1OC` (centres unmarked) [GSK1379760], for which the “%Inh” value was 29% with LCK; 17% in the experiment on LIMK1; 24% in the experiment with LIMK2; 14% in the experiment on LKB1; 84% in the experiment with LOK; 0% in the experiment on LRRK2. For the same compound, the “%Inh” value is 13% in the experiment with LTK; 31% with LYN; 30% in the experiment with LZK; 23% in the experiment on MAK; 0% with MAP3K15; 7% in the experiment on MAP3K1. Besides, the “%Inh” value in the experiment on MAP3K2 is recorded as 0%; with MAP3K3, 11%; in the experiment with MAP3K4 it was 16%; with MAP4K2, 13%; in the experiment on MAP4K3 it was 8%; with MAP4K4 it was 25%. The figures for the “%Inh” value with MAP4K5 and with MAPKAPK2 were 28% and 0%, respectively.

Values taken from paper PMC5540273 (PLoS ONE, 2017).
